From PubChem BioAssay (NCI)
Compounds without any hit were thinned out: in the full panel of roughly 79,000, 15% have a hit. A number with no mark means an inactive call. Active and inactive are the calls of the source. Rule as the data show it: active = growth inhibition above about 70%; inactive = the rest.

Experiment: NCI Yeast Anticancer Drug Screen. Data for the cln2 rad14 strain (AID 165);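 also: 0% = growth equal to vehicle treated cultures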
Conditions: S. cerevisiae cln2 rad14 strain, at 50.0 µM, active compounds read high
Method in brief: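 Growth inhibition, relative to vehicle-treated controls, is the read-out. The test organism is a yeast strain with defined genetic alterations, cln2 rad14.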

Compound	growth inhibition
O=CN/C=C\c1cc(O)ccc1O	21.4%
O=C1NC(=O)N2CCCOC2C1c1ccccc1 (stereo not drawn)	-10.2%
C=CCC(C)C(=O)NNC(=O)C(C)CC=C (stereo not drawn)	-13.3%

Experiment: NCI Yeast Anticancer Drug Screen. Data for the bub3 strain (AID 167)
Conditions: S. cerevisiae bub3 mutant strain, at 50.0 µM, active compounds read high
Method in brief: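 Inhibition values come from growth of compound-treated mutant yeast normalised to vehicle-treated controls.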

Compound	growth inhibition
O=C1C(O)CCN1C1CCCCC1 (stereo not drawn)	4.55%
C[P+](C)(C)c1ccccc1	3.15%
Cc1nc2c(SCc3ccccc3)ncnc2o1	35.4%
BrC1(C2(Br)N(c3ccccc3)CCN2c2ccccc2)N(c2ccccc2)CCN1c1ccccc1	2%
CCOC(=O)C(F)(F)C(F)(F)C(F)(F)F	-5.55%
CC(=O)Nc1nc(NC(C)=O)c2nc(C)cnc2n1	10.6%
CCOC(=O)NC(=O)c1cn(CC(=O)NCC(=O)NCC(=O)N2CCN(CCn3c(C)nc(C(N)=O)c3N)CC2)c(=O)[nH]c1=O	2.75%
Cc1cc(C)[n+]([O-])c(C)c1	-19.4%
CCN(CC)c1c(C)nnn1C1OC(COC(C)=O)C(OC(C)=O)C(OC(C)=O)C1OC(C)=O (stereo not drawn)	11.8%
C[Si](C)(/C(=C/COCc1ccccc1)CCOC1CCCCO1)c1ccccc1 (stereo not drawn)	0.6%
N#Cc1cnsc1	12.4%
O=[N+]([O-])c1ccc(N/N=C/c2ccccn2)nc1	6%
COC(=O)CCC(=O)NC1=C(NCc2ccccc2)C(=O)c2ccccc2C1=O	38.9%
CC1=CC(OC2CCCCO2)CC(C)(C)C1 (stereo not drawn)	0.05%
CCCCN(CCCC)CC(O)c1cc2ccc(Cl)cc2nc1-c1ccc(Cl)cc1 (stereo not drawn)	-6.15%
COC(=O)NC(Nc1ccc(Cl)cc1Cl)(C(F)(F)F)C(F)(F)F	30.1%
S=c1c2ccccc2c(=S)n2n1CC=CC2	16.8%
CCCCCCCCCCCCCCC[N+](C)(C)C	97.5% (active)
CC(=O)NNc1nc(C)c(C(/C=C/c2ccc(Cl)cc2)=N\NS(=O)(=O)c2ccc(C)cc2)s1	23.6%
NCC(=O)Nc1ccc(C(=O)O)cc1	4.05%

Compound	growth inhibition
C=C1CCC2[C@@H](CCC3[C@]2(C)CCC[C@]3(C)C(=O)OC)[C@@H]1CC=O (stereo partly drawn)	9.5%
COc1ccc(C2=CCCCc3cc(O)c(OC)cc32)cc1	98.1% (active)
CNC(=O)OCc1c(COC(=O)NC)c(-c2ccc(S(=O)(=O)c3ccccc3)cc2)n(C)c1C	-16.4%
O=C1CC=NC(=S)N1	-2.7%
N#C/C(=C1/Sc2c(nc[nH]c2=O)N1c1ccccc1)c1nc2ccccc2[nH]1	-40%
C=C1C(=O)OC2C1C(OC(=O)/C(C)=C/C)CC1(C)C(=O)CCC(=C)C21 (stereo not drawn)	52.8%
O=C1OCCC1n1cc(F)c(=O)[nH]c1=O (stereo not drawn)	-20.2%
CCC(C)(CC)OC(=O)c1ccc([N+](=O)[O-])cc1	2.85%
C/C=C(\C)C(=O)OC1C2C(C)=CC(=O)C(O)C2(C)C2C3(O)OCC24C1OC(=O)C(OC(C)=O)C4C(C)C3O (stereo not drawn)	91.7% (active)
Cc1cc(C)c2ccc(NN=O)nc2n1	13.2%
C1CCSCCCCCSCCCCCSCCCCCSCC1	4.35%
CC(=O)N(CN1C(=O)CCC1C(=O)O)c1ccccc1 (stereo not drawn)	0.7%
Cc1ccc(CN2CCOCC2)c(O)c1	-7.45%
CC1CCC/C1=C(/I)C(=O)c1ccccc1 (stereo not drawn)	-2.15%
CN1CCCC2C3=CC=C4CC(O)CCC4(C)C3CCC21C (stereo not drawn)	23.9%
O=c1c2c(oc3cc(OCC4CO4)ccc13)CCC2 (stereo not drawn)	-9.05%
COc1cc(/C=C/C=C2\CCC/C(=C\C=C\c3ccc(O)c(OC)c3)C2=O)ccc1O	10.8%
O=CN/C=C\c1cc(O)ccc1O	16.9%
O=C1NC(=O)N2CCCOC2C1c1ccccc1 (stereo not drawn)	-2.7%
C=CCC(C)C(=O)NNC(=O)C(C)CC=C (stereo not drawn)	-12.2%

Experiment: NCI Yeast Anticancer Drug Screen. Data for the mlh1 rad18 strain (AID 175)
Conditions: S. cerevisiae mlh1 rad18 strain growth inhibition; at 50.0 µM; active compounds read high
Method in brief: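 Cells of a genetically altered yeast strain, deficient in DNA damage repair, were treated with compound. Their growth was then compared with that of vehicle-treated cultures to give inhibition.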

Compound	growth inhibition
O=C1C(O)CCN1C1CCCCC1 (stereo not drawn)	0.2%
C[P+](C)(C)c1ccccc1	-3.7%
Cc1nc2c(SCc3ccccc3)ncnc2o1	19.5%
BrC1(C2(Br)N(c3ccccc3)CCN2c2ccccc2)N(c2ccccc2)CCN1c1ccccc1	11.6%
CCOC(=O)C(F)(F)C(F)(F)C(F)(F)F	11.8%
CC(=O)Nc1nc(NC(C)=O)c2nc(C)cnc2n1	25.2%
CCOC(=O)NC(=O)c1cn(CC(=O)NCC(=O)NCC(=O)N2CCN(CCn3c(C)nc(C(N)=O)c3N)CC2)c(=O)[nH]c1=O	-4.85%
Cc1cc(C)[n+]([O-])c(C)c1	-2.85%
CCN(CC)c1c(C)nnn1C1OC(COC(C)=O)C(OC(C)=O)C(OC(C)=O)C1OC(C)=O (stereo not drawn)	-12%
C[Si](C)(/C(=C/COCc1ccccc1)CCOC1CCCCO1)c1ccccc1 (stereo not drawn)	-27.4%
N#Cc1cnsc1	-26.8%
O=[N+]([O-])c1ccc(N/N=C/c2ccccn2)nc1	5.4%
COC(=O)CCC(=O)NC1=C(NCc2ccccc2)C(=O)c2ccccc2C1=O	13.6%
CC1=CC(OC2CCCCO2)CC(C)(C)C1 (stereo not drawn)	-5.15%
CCCCN(CCCC)CC(O)c1cc2ccc(Cl)cc2nc1-c1ccc(Cl)cc1 (stereo not drawn)	78.8% (active)
COC(=O)NC(Nc1ccc(Cl)cc1Cl)(C(F)(F)F)C(F)(F)F	16.6%
S=c1c2ccccc2c(=S)n2n1CC=CC2	15.7%
CCCCCCCCCCCCCCC[N+](C)(C)C	99.5% (active)
CC(=O)NNc1nc(C)c(C(/C=C/c2ccc(Cl)cc2)=N\NS(=O)(=O)c2ccc(C)cc2)s1	9.45%
NCC(=O)Nc1ccc(C(=O)O)cc1	9.1%

Compound	growth inhibition
C=C1CCC2[C@@H](CCC3[C@]2(C)CCC[C@]3(C)C(=O)OC)[C@@H]1CC=O (stereo partly drawn)	14.8%
COc1ccc(C2=CCCCc3cc(O)c(OC)cc32)cc1	97.2% (active)
CNC(=O)OCc1c(COC(=O)NC)c(-c2ccc(S(=O)(=O)c3ccccc3)cc2)n(C)c1C	-42.6%
O=C1CC=NC(=S)N1	28.4%
N#C/C(=C1/Sc2c(nc[nH]c2=O)N1c1ccccc1)c1nc2ccccc2[nH]1	-41.9%
C=C1C(=O)OC2C1C(OC(=O)/C(C)=C/C)CC1(C)C(=O)CCC(=C)C21 (stereo not drawn)	63.6%
O=C1OCCC1n1cc(F)c(=O)[nH]c1=O (stereo not drawn)	-2%
CCC(C)(CC)OC(=O)c1ccc([N+](=O)[O-])cc1	43.3%
C/C=C(\C)C(=O)OC1C2C(C)=CC(=O)C(O)C2(C)C2C3(O)OCC24C1OC(=O)C(OC(C)=O)C4C(C)C3O (stereo not drawn)	91.6% (active)
Cc1cc(C)c2ccc(NN=O)nc2n1	25.7%
C1CCSCCCCCSCCCCCSCCCCCSCC1	-8.7%
CC(=O)N(CN1C(=O)CCC1C(=O)O)c1ccccc1 (stereo not drawn)	-31.3%
Cc1ccc(CN2CCOCC2)c(O)c1	-11.4%
CC1CCC/C1=C(/I)C(=O)c1ccccc1 (stereo not drawn)	-59.6%
CN1CCCC2C3=CC=C4CC(O)CCC4(C)C3CCC21C (stereo not drawn)	35.5%
O=c1c2c(oc3cc(OCC4CO4)ccc13)CCC2 (stereo not drawn)	-21.4%
COc1cc(/C=C/C=C2\CCC/C(=C\C=C\c3ccc(O)c(OC)c3)C2=O)ccc1O	14.2%
O=CN/C=C\c1cc(O)ccc1O	13.1%
O=C1NC(=O)N2CCCOC2C1c1ccccc1 (stereo not drawn)	22.3%
C=CCC(C)C(=O)NNC(=O)C(C)CC=C (stereo not drawn)	11.8%
